Inconclusive results are not listed. The source made the active and inactive calls. Unless noted, the call rests on the fitted dose curve; in most records, active means well fitted curve in the direction sought with a large enough effect; inconclusive means small, poorly fitted or top-dose-only effect, or another doubt; inactive means no such curve, though single readings can be large; an effect the other way counts as inactive or inconclusive.
Tests used:
Furin (Homo sapiens) = Furin (Homo sapiens) (UniProt P09958); experiment: Furin counterscreen qHTS for Zika virus inhibitors (AID 1347149); further: nearly all actives have a fitted effect of over 70% in size; further: potency means the concentration at half of the fitted maximal effect;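 on activity change, negative = inhibition: purified recombinant full-length human furin enzyme at 5 nM; fluorescence gain from furin cutting a BOC-RVRR-AMC peptide substrate over 15 min; top concentration of the series differs between compounds; plate controls were no-inhibitor control for no effect and no-enzyme control for full effect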
Furin (Homo sapiens), sequence (P09958 whole entry, looked up): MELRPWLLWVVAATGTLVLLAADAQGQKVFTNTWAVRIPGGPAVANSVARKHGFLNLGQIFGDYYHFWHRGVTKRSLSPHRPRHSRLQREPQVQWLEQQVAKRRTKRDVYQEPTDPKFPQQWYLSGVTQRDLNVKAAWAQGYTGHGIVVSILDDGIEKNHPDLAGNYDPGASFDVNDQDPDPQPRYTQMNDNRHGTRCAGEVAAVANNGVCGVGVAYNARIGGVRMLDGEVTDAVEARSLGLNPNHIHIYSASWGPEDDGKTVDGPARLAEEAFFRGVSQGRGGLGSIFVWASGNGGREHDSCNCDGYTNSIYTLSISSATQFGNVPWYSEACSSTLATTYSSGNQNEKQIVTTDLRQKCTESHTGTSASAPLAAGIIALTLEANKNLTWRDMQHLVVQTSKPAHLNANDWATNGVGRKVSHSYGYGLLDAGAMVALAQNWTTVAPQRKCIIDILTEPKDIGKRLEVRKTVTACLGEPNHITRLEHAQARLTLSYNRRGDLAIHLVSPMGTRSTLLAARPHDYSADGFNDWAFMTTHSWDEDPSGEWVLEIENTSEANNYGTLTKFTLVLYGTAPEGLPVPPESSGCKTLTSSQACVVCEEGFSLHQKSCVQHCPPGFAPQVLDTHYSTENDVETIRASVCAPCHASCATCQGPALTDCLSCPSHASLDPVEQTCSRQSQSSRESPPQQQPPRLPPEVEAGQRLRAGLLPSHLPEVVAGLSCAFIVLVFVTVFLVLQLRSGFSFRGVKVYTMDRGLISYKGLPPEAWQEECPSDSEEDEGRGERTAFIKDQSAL
Summary of the method: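 Counterscreen measures cleavage of 2 microM BOC-RVRR-AMC, below its ~15 microM Km, by 5 nM full-length human furin at pH 7.0 after a 15-min compound preincubation. Inhibition derives from the 15-min fluorescence increase at 37C.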

[1] = system: Zika virus NS2B-NS3 protease (linked construct); experiment: Confirmatory screen NINDS AMC qHTS for Zika virus inhibitors (AID 1347152); further: nearly all actives have a fitted effect of over 70% in size; further: potency means the concentration at half of the fitted maximal effect;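 on activity change, negative = inhibition: AMC fluorescence gain from cleaved Bz-Nle-KRR-AMC substrate over 15 min; top concentration of the series differs between compounds; 0% = no-inhibitor control and -100% = no-enzyme control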
Summary of the method: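 Enzyme (1 nM, linked construct) was preincubated with compound for 15 minutes at room temperature in 10 mM Tris-HCl pH 8.0 with 0.01% Tween 20. Bz-Nle-Lys-Arg-Arg-AMC was then added to 10 microM, and AMC fluorescence was recorded immediately and after 15 minutes.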

[2] = system: Zika virus NS2B-NS3 protease (unlinked complex); experiment: Confirmatory screen GU AMC qHTS for Zika virus inhibitors (AID 1347153); further: nearly all actives have a fitted effect of over 70% in size
Summary of the method: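 Noncovalent NS2B hydrophilic domain/NS3 protease complex (25 nM) in 10 mM Tris-HCl pH 8.0, 0.01% Tween 20 was preincubated 15 min at room temperature with compounds. Then 10 µM AMC substrate (Km 18.3 µM) was added; fluorescence was read over 15 min and fitted to a 4-parameter Hill equation.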

[3] = system: Zika virus NS2B-NS3 protease (linked); experiment: 384 well plate NINDS AMC confirmatory qHTS for Zika virus inhibitors (AID 1347163); further: nearly all actives have a fitted effect of over 50% in size; further: potency means the concentration at half of the fitted maximal effect;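 on activity change, negative = inhibition: linked protease at 5 30 or 60 nM final depending on run; fluorescence of AMC released from Ac-VKTGKR-AMC peptide cleaved by the protease; top concentration of the series differs between compounds; 0% = no-inhibitor control and -100% = no-enzyme control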
Summary of the method: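 Fluorescence at 355/460 nm was read after 25 minutes of cleavage of 30 microM Ac-VKTGKR-AMC at room temperature, in the dark. Before substrate addition, compounds (up to 1 mM final) sat ~15 minutes with 5, 30 or 60 nM linked protease. Signals were normalized to no-enzyme and no-inhibitor wells.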

[4] = molecular target: Cytochrome P450 3A4 (Homo sapiens) (UniProt P08684); experiment: qHTS Assay for Inhibitors and Substrates of Cytochrome P450 3A4 (AID 884); further: on the % scale 0 is the no-effect control and ±100 the full control effect; nearly all actives have a fitted effect of over 50% in size
Cytochrome P450 3A4 (Homo sapiens), sequence (P08684 whole entry, looked up): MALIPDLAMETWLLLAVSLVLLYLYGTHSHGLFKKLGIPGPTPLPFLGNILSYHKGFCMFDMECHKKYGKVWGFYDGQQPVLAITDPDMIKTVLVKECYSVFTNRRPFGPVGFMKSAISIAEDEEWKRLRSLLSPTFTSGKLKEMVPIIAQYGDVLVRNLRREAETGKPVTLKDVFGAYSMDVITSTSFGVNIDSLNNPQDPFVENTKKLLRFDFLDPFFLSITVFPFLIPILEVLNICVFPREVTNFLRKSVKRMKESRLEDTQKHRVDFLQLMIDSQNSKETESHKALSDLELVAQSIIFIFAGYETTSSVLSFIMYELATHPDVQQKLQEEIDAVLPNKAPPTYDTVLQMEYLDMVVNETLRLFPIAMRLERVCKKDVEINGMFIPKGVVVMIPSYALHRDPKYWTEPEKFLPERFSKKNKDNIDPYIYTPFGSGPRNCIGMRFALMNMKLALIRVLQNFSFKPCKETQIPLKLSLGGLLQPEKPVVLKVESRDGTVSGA
Summary of the method: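 Luminescent readout of luciferin produced by CYP3A4 (20 nM) dealkylation of Luciferin-PPXE, 25 uM (its KM). NADPH-driven reaction ran 60 min at RT after 10 min compound preincubation; data scaled to 57 uM ketoconazole as 100% inhibition.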

[5] = Confirmation and Secondary Assay for Modulators of Hemoglobin Beta Chain Splicing at IVS2 654 locus (AID 910);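 further: HeLa cells stably carrying EGFP split by mutant beta-globin IVS2-654 intron; % of control where 0% means no effect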
Summary of the method: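 HeLa cells stably expressing EGFP interrupted by β-globin IVS2-654 intron, seeded overnight in Opti-MEM/2% FCS, then treated 2 days at 37 °C. Restored splicing read as total peak GFP intensity per well by laser scanning cytometry (488 nm excitation, 500–520 nm emission); 500 nM antisense PNA as control.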

[6] = Confirmation and Secondary Assay for Modulators of Hemoglobin Beta Chain Splicing at IVS2 705 locus (AID 930);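 further: HeLa cells stably expressing the EGFP-705 splicing reporter; GFP fluorescence per well restored by corrected splicing of the IVS2-705 intron in EGFP; % of control where 0% means no effect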
Summary of the method: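 HeLa cells stably carrying EGFP interrupted by mutant beta-globin intron 2 (IVS2-705) treated 2 days at 37C with compound; 500 nM antisense PNA as control. Correct splicing read as total peak GFP intensity per well by laser-scanning cytometry.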

[7] = qHTS Assay for Lipid Storage Modulators (AID 1519; calls by dose curve); conditions: Drosophila S3 cells, BODIPY lipid droplet/cell ratio, laser cytometry, cells loaded with oleic acid
Summary of the method: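 Cells seeded at 5,000 per well were treated with compounds over a concentration series and loaded with oleic acid (400 uM, as added). Lipid droplet fluorescence (488 nm excitation, 500-530 nm channel) was read by laser-scanning cytometry and normalized to 20 uM Triacsin C.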

[8] = Vero cells viability qHTS for Zika virus inhibitors (AID 1347167); further: potency means the concentration at half of the fitted maximal effect
Summary of the method: (§1)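 qHTS titration; 24-48 h compound exposure, 37 degrees C/5% CO2; DMEM, 4% FBS; CellTiter Glo ATP luminescence.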

[9] = HepG2 cells viability qHTS for Zika virus inhibitors (AID 1347168); further: on the % scale 0 is the no-effect control and ±100 the full control effect
Summary of the method: as §1

[10] = Tertiary RLuc qRT-PCR qHTS assay for Zika virus inhibitors (AID 1347169); further: nearly all actives have a fitted effect of over 55% in size; further: potency means the concentration at half of the fitted maximal effect
Summary of the method: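 Vero, 1,000 cells/well, o/n 37 C; cpd pinned in DMSO; ZIKV-RLuc Cambodian, MOI 1-2, 48-72 h 37 C; live-cell RLuc substrate, lum read at 1-1.5 h.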

[11] = Primary qHTS for small molecule stabilizers of the endoplasmic reticulum resident proteome: Secreted ER Calcium Modulated Protein (SERCaMP) assay (AID 1508630); further: on the % scale 0 is the no-effect control and ±100 the full control effect
Summary of the method: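 The SH-SY5Y reporter protocol was run at 3 concentrations up to 38.3 uM (primary) or 11 concentrations (follow-up): 16 h compound, 100 nM thapsigargin for 4 h, then extracellular luciferase luminescence.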

[12] = molecular target: Cytochrome P450 3A4 (Homo sapiens) (UniProt P08684); experiment: qHTS Assay for Activators of Cytochrome P450 3A4 (AID 885); further: potency means the concentration at half of the fitted maximal effect; nearly all actives have a fitted effect of over 65% in size
Summary of the method: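 CYP3A4 activity: Luciferin-PPXE O-dealkylation, 25uM substrate, 200mM KPO4, RT throughout. Read-out is luciferase luminescence; higher values reflect activation.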

[13] = system: Zika virus NS2B-NS3 protease (linked construct); experiment: 384 well plate NINDS Rhodamine confirmatory qHTS for Zika virus inhibitors (AID 1347164);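 further: fluorescence from protease cleavage of Ac-LKRR-rhodamine 110 substrate; potency means the concentration at half of the fitted maximal effect; nearly all actives have a fitted effect of over 65% in size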
Summary of the method: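 Enzyme (final 5/30/60 nM) + cpd (DMSO), ~15 min; add Ac-LKRR-Rd 10 microM final; 25 min RT, dark; FI ex 485/em 538; normalized to no-enzyme, no-inhibitor ctrls; aprotinin intraplate ctrl.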

[14] = system: Zika virus NS2B-NS3 protease (unlinked); experiment: Optimization of GU AMC qHTS for Zika virus inhibitors: Unlinked NS2B-NS3 protease assay (AID 1347151); further: nearly all actives have a fitted effect of over 80% in size; further: potency means the concentration at half of the fitted maximal effect;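 on activity change, negative = inhibition: 0% = no-inhibitor control and -100% = no-enzyme control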
Summary of the method: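 Unlinked protease (25 nM final); buffer 10 mM Tris-HCl pH 8.0 + 0.01% Tween 20; AMC substrate; 15 min RT, dark; Δfluorescence normalized to no-inhibitor/no-enzyme controls; 4-parameter Hill fit.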

[15] = ZIKV-mCherry secondary qHTS for Zika virus inhibitors (AID 1347158); further: top concentration of the series differs between compounds
Summary of the method: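 Percent infection is the share of Hoechst-identified Vero nuclei with mCherry signal above 450 RFU (3 SD over negative controls). Cells were infected with recombinant ZIKV-mCherry at MOI 1 after compound addition and imaged 48–72 h later.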

[16] = molecular target: Lysosomal acid glucosylceramidase (Homo sapiens) (UniProt P04062); experiment: Glucocerebrosidase-p2 (AID 348; in the data active means potency below about 10 µM; further: potency means the concentration at half of the fitted maximal effect); conditions: purified GBA, blue fluorogenic substrate, 40 min
Lysosomal acid glucosylceramidase (Homo sapiens), sequence (P04062 whole entry, looked up): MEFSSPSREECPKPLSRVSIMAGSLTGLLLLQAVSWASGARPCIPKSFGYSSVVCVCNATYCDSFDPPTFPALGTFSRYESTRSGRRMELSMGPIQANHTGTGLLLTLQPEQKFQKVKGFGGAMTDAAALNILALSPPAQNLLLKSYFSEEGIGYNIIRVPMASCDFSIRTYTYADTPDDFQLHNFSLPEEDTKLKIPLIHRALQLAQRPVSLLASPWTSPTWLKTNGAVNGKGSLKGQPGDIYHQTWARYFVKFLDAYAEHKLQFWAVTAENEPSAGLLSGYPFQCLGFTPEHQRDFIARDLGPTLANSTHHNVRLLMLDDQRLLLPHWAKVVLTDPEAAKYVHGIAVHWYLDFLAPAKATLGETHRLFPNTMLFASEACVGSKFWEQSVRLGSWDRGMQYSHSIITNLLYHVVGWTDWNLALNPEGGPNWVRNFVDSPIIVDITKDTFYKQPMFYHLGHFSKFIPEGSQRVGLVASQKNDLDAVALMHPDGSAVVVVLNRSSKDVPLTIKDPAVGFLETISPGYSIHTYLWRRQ
Summary of the method: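 Normal human glucocerebrosidase (0.2 nM) with blue fluorogenic substrate (80 uM final) in citrate/phosphate pH 5.9 with 10mM sodium taurocholate, 0.01% tween-20; 40 min RT, NaOH/glycine stop; fluorescence Ex 365/Em 440; AC50 from a titration from 0.6 nM upwards.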

[17] = AP1 Signaling Pathway (AID 357; active means well fitted curve in either direction with a large enough effect, not every such curve was filed as active;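 further: ME-180 reporter cells stimulated with EGF at its EC50 level; on the % scale 0 is the no-effect control and ±100 the full control effect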); conditions: ME-180 (cervical carcinoma) AP-1-bla reporter, EGF-induced, beta-lactamase ratio, 5 h; at 7.69 µM (top of the series)
Summary of the method: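 In this screen, ME-180 cells in Opti-MEM with 0.5% dialyzed FBS received EC50 EGF and compound titrations for 5 h. AP-1 reporter beta-lactamase was detected via CCF4 ratio, giving AC50 for positive and negative modulators.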

[18] = molecular target: Glucocorticoid receptor (Homo sapiens) (UniProt P04150); experiment: GR-GFP Redistribution (AID 450;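 active means compounds whose dose series gives a full or clear partial fitted curve of increased nuclear translocation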; further: potency means the concentration at half of the fitted maximal effect); conditions: U2OS GR-GFP nuclear translocation, laser cytometry, 2 h
Glucocorticoid receptor (Homo sapiens), sequence (P04150 whole entry, looked up, the tested form may be a part): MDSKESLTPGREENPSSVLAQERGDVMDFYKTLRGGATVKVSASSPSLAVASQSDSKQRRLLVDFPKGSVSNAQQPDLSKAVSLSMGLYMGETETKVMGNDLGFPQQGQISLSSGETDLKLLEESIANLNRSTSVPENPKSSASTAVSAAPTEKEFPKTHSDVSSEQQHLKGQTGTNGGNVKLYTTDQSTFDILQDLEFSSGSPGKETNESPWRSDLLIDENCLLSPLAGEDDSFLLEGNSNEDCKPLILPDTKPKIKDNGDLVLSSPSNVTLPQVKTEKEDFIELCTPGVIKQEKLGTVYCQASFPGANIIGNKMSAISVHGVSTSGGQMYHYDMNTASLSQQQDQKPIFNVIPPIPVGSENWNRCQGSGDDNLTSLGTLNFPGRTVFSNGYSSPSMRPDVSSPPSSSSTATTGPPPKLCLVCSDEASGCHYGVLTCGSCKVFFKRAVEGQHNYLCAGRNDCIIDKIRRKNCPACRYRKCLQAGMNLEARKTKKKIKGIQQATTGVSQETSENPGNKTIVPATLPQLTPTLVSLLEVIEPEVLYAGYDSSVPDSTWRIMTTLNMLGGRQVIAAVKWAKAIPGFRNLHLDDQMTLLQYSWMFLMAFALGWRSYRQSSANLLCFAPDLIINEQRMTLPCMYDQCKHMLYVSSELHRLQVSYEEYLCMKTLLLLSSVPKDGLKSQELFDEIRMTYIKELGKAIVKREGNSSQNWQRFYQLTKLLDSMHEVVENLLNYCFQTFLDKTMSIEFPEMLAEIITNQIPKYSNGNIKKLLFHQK

[19] = molecular target: Glucocorticoid receptor (Homo sapiens) (UniProt P04150); experiment: GR-EFC Redistribution (AID 451; calls by dose curve; further: potency means the concentration at half of the fitted maximal effect); conditions: CHO-K1 GR-EFC translocation, beta-gal luminescence, 2 h
Summary of the method: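 CHO-K1 cells expressing nuclear EA and GR-ED fragments of b-gal; compounds titrated up to 46 uM final, 2 h at 37 C. GR nuclear translocation read as complemented b-gal luminescence after 1 h RT detection.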

[20] = molecular target: Mitogen-activated protein kinase 10 (Mus musculus) (UniProt Q61831); experiment: JNK3 AlphaScreen Assay (AID 530; active means well fitted curve in either direction with a large enough effect, not every such curve was filed as active;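 further: kinase came from lysate of stimulated human HepG2 cells; signal reports phosphorylation of biotinylated GST-cJun 1-79 at Ser73 with 10 µM ATP; on the % scale 0 is the no-effect control and ±100 the full control effect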)
Summary of the method: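 Activity was read by AlphaScreen after JNK3-containing HepG2 lysate (cytokine pre-activated) phosphorylated biotinylated GST-cJun with 10 uM ATP at room temperature. Phospho-Ser73 cJun antibody with Protein-A acceptor beads provided detection.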

[21] = molecular target: 3',5'-cyclic-AMP phosphodiesterase 4B (Homo sapiens) (UniProt Q07343); experiment: qHTS Assay for Inhibitors of PDE-IV (AID 607; active means well fitted activation curve with a large enough effect in the main read-out, with a control signal flat, not every such curve was filed as active; further: % of control where 0% means no effect)
3',5'-cyclic-AMP phosphodiesterase 4B (Homo sapiens), sequence (Q07343 whole entry, looked up): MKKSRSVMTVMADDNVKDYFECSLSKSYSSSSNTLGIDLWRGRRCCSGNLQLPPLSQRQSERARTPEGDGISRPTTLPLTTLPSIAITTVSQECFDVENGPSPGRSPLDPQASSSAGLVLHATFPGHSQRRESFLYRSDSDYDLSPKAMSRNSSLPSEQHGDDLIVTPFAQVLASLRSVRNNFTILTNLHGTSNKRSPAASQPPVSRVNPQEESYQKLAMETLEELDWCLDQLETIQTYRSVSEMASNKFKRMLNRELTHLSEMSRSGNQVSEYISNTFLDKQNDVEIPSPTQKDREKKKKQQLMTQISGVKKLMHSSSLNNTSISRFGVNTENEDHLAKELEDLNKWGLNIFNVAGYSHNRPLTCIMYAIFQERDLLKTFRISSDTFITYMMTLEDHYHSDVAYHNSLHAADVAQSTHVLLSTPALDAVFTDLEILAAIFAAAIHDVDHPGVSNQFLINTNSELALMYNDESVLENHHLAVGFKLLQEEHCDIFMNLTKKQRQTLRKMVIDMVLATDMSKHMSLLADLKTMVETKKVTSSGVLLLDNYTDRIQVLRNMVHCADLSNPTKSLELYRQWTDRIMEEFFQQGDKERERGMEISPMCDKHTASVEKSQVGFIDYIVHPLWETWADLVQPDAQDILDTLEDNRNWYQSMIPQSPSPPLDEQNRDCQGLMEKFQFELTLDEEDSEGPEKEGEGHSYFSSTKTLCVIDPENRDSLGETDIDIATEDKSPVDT
Summary of the method: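 ACTOne HEK293 cells carry a modified cAMP-gated CNG channel and express endogenous PDE4; plated 1000 cells/well, compounds up to 22.9 uM final. Membrane-potential dye fluorescence (ex 535/em 590) was read; parental cells received 10 uM forskolin + 100 uM RO 20-1724.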

[22] = system: Zika virus NS2B-NS3 protease; experiment: Primary screen GU AMC qHTS for Zika virus inhibitors (AID 1347154); further: potency means the concentration at half of the fitted maximal effect; nearly all actives have a fitted effect of over 70% in size
Summary of the method: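 Unlinked Zika NS2B hydrophilic domain–NS3 protease complex at 25 nM in 10 mM Tris-HCl pH 8.0, 0.01% Tween 20, with an AMC peptide substrate. Fluorescence change (340/450 nm) over 15 min at room temperature, normalized to controls, fitted to 4-parameter Hill.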

[23] = Confirmatory screen NINDS Rhodamine qHTS for Zika virus inhibitors (AID 1347161);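 further: purified Zika NS2B-NS3 protease with linked NS2B cofactor domain and Rhodamine110 peptide substrate; plate controls were no-inhibitor control for no effect and no-enzyme control for full effect; nearly all actives have a fitted effect of over 60% in size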
Summary of the method: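 Single-chain NS2B-NS3 protease, 25 nM, pH 8.0; compounds preincubated 15 min. Activity: Rhodamine110 release from 1.5 microM substrate over 15 min, room temperature, data fitted to 4-parameter Hill.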

Cc1cccc(C)c1NS(=O)(=O)c1ccc(NS(=O)(=O)c2ccc3c(c2)OCCO3)cc1
active: Potency [3] 200 µM
inactive: Potency (Furin (Homo sapiens)) | Potency [1] | Potency [2]

CN(Cc1cnc2nc(N)nc(N)c2n1)c1ccc(C(=O)NC(CCC(=O)O)C(=O)O)cc1 (configuration not stated)
16%: max response ([7]; measured here: lipid channel max response)
active: Potency (Furin (Homo sapiens)) 21.5 µM
inactive: Potency [4] | outcome [5] | outcome [6] | activity change, negative = inhibition ([7]; at 57.5 µM (top of the series)) 6.64% | Potency [1] | Potency [2] | Potency [8] | Potency [9] | Potency [10] | Potency [11]
7.14%: max response ([7]; measured here: cell count channel max response)

O=C(O)c1c(Sc2ccccc2)c2cc(Cl)ccc2n1Cc1ccc(Cl)cc1
inactive: Potency [4] | Potency [8] | Potency [9] | Potency [11]
active: Potency [12] 7.94 µM | Potency (Furin (Homo sapiens)) 21.5 µM | Potency [1] 6.81 µM | Potency [2] 19.2 µM | Potency [3] 126 µM

O=C(O)COc1ccc(-c2nccc3c2C(=O)N(Cc2cccc(C(F)(F)F)c2)CC(COc2ccc(OC(F)(F)F)cc2)O3)cc1 (configuration not stated)
active: Potency (Furin (Homo sapiens)) 49.4 µM | Potency [1] 22.1 µM | Potency [2] 22.1 µM | Potency [13] 25.1 µM
inactive: Potency [10]

O=C(Nc1ccc(Oc2ccccc2)cc1)O[C@@H]1CO[C@H]2[C@@H]1OC[C@@H]2NS(=O)(=O)c1ccc(Cl)cc1
inactive: Potency (Furin (Homo sapiens)) | Potency [1] | Potency [2]

Oc1cc2ccccc2c2ccccc12
inactive: Potency (Furin (Homo sapiens)) | Potency [15] | Potency [3]
active: Potency [14] 44.1 µM | Potency [13] 447 µM | Potency [8] 19 µM | Potency [10] 6.02 µM

CC(C)CN1CC(COc2cccc(C(F)(F)F)c2)Oc2ccnc(-c3ccc(OCC(=O)O)cc3)c2C1=O (configuration not stated)
inactive: Potency (Furin (Homo sapiens)) | Potency [1] | Potency [2] | Potency [10]
active: Potency [13] 141 µM

CCOc1ccc(C2C(=O)N(C3CCCCC3)CC(=O)N2Cc2ccc(F)cc2)cc1OC (configuration not stated)
active: Potency [10] 8.29 µM
inactive: Potency (Furin (Homo sapiens)) | Potency [14] | Potency [8] | Potency [9]

Cc1c2ccccc2c(CSC(=N)N)c2ccccc12
inactive: activity change, negative = inhibition [17] -16.8% | Potency [18] > 46 µM | Potency [19] > 9.22 µM | activity change, negative = inhibition [20] 27.8% [at 11.4 µM] | Potency [21] | Potency (Furin (Homo sapiens)) | Potency [1] | Potency [2] | Potency [23] | Potency [8] | Potency [11]
active: Potency [16] 1.39 µM | Potency [22] 21.2 µM

COc1ccc(-c2ccnc(N[C@H]3CO[C@H]4[C@@H]3OC[C@@H]4NS(=O)(=O)c3ccc4ccccc4c3)n2)cc1
inactive: Potency (Furin (Homo sapiens)) | Potency [1] | Potency [2]
